The structures appear in SMILES notation. Values without a mark were called inactive.

This assay relates to Vero E6 infected with SARS-CoV-2. Nature of the assay: inhibition of SARS-CoV-2 cytopathic effect; higher = more antiviral protection, active = above 15. The settings on record: 8.33 nM; 48 h. Background: Cytopathic effects are the visible damage that an infection or toxin causes in cultured cells.
As for `Cc1cnc(Nc2ccc(OCCN3CCCC3)cc2)nc1Nc1cccc(S(=O)(=O)NC(C)(C)C)c1` [fedratinib], the “inhibition of SARS-CoV-2 cytopathic effect” value (from here on “inhibition”) is 1.42%.

On to `CCC(=O)O[C@H]1[C@H](O[C@@H]2[C@@H](C)[C@H](O[C@H]3C[C@@](C)(OC)[C@@H](O)[C@H](C)O3)[C@@H](C)C(=O)O[C@H](CC)[C@@](C)(O)[C@H](O)[C@@H](C)C(=O)[C@H](C)C[C@@]2(C)O)O[C@H](C)C[C@@H]1N(C)C` [erythromycin-estolate], for which the “inhibition” value is 1.07%.

For `O=c1c(O)c(-c2ccc(O)c(O)c2)oc2cc(O)ccc12` [fisetin], the “inhibition” value was -1.12%.

Take `O=[N+]([O-])c1ccc(O)c([N+](=O)[O-])c1` [2,4-dinitrophenol]: the “inhibition” value is 2.11%.

`N=C(N)NCc1cccc(I)c1` [iobenguane]: the “inhibition” value is -0.29%.

As for `COc1cc2nccc(Oc3ccc(NC(=O)NC4CC4)c(Cl)c3)c2cc1C(N)=O` [lenvatinib], the “inhibition” value is -0.25%.

On to `CNC(=O)c1c(I)c(C(=O)NCC(=O)Nc2c(I)c(C(=O)O)c(I)c(C(=O)NCCO)c2I)c(I)c(N(C)C(C)=O)c1I` [ioxaglic-acid], for which the “inhibition” value is 1.46%.

In the case of `Oc1ccc(CC2NCCc3cc(O)c(O)cc32)cc1` (configuration not stated) [higenamine], the “inhibition” value is 2.53%.

Take `CCOC(=O)C1=C(C)NC(=S)NC1c1cccc(O)c1` (configuration not stated) [monastrol]: the “inhibition” value was -0.07%.

Turning to `O=C/C=C/c1ccccc1` [cinnamaldehyde], the “inhibition” value is 2.28%.

As to `O=C(O)C(=O)CBr` [3-bromopyruvate], the “inhibition” value is 1.4%.

For `CN1CC[C@@H](NC(=O)Nc2ccc(C#N)cc2)C[C@@H]1c1nc2ccccc2[nH]1` [glasdegib], the “inhibition” value is 1.32%.

On to `COc1cc(C(=O)OCCCN2CCCN(CCCOC(=O)c3cc(OC)c(OC)c(OC)c3)CC2)cc(OC)c1OC` [dilazep], for which the “inhibition” value was 1.04%.

On to `COC(=O)[C@]12CCC(C)(C)C[C@H]1[C@H]1C(=O)C=C3[C@@]4(C)C=C(C#N)C(=O)C(C)(C)[C@@H]4CC[C@@]3(C)[C@]1(C)CC2` [Bardoxolone Methyl], for which the “inhibition” value was 3.94%.

For the compound `CC(=O)OC[C@H](N)C(=O)O` [O-acetyl-L-serine], the “inhibition” value was 1.11%.

Consider `CCN1C(=O)NC(c2ccccc2)C1=O` (configuration not stated) [ethotoin], for which the “inhibition” value was 4.06%.

`CN1CCCN=C1/C=C/c1cccs1` [pyrantel-pamoate]: the “inhibition” value is 1.39%.

As to `O=c1ccc2ccc(O)c(O)c2o1` [daphnetin], the “inhibition” value is 2.35%.

On to `CC(C)(C)c1ccc(C(O)CCCN2CCC(C(O)(c3ccccc3)c3ccccc3)CC2)cc1` (configuration not stated) [terfenadine], for which the “inhibition” value was -2.95%.

In the case of `COc1cc2c(Nc3ccc(Cl)c(Cl)c3F)ncnc2cc1OC[C@@H]1C[C@@H]2CN(C)C[C@@H]2C1`, the “inhibition” value is -2.66%.

Take `CC/C(=C(\c1ccccc1)c1ccc(OCCN(C)C)cc1)c1ccccc1` [tamoxifen]: the “inhibition” value was 1.81%.

In the case of `N[C@@H](C(=O)O)c1ccc(C(=O)O)c(O)c1` (racemic) [4-carboxy-3-hydroxyphenylglycine-(RS)], the “inhibition” value was -0.33%.

As to `N#C[C@@H]1C[C@@H]2C[C@@H]2N1C(=O)[C@@H](N)C12CC3CC(CC(O)(C3)C1)C2`, the “inhibition” value is -0.66%.

With `O=C(CCCN1CCC2(CC1)C(=O)NCN2c1ccccc1)c1ccc(F)cc1` [spiperone], the “inhibition” value is 1.62%.

Turning to `CCC[C@@H](NC(=O)N1C(=O)C(CC)(CC)[C@@H]1Oc1ccc(C(=O)N2CCN(C)CC2)cc1)c1ccc2c(c1)OCO2`, the “inhibition” value was 1.44%.

Consider `CC(C)c1ccc(NC(=O)Cn2cnc3c2c(=O)n(C)c(=O)n3C)cc1`, for which the “inhibition” value was 1.6%.

Take `CN1CCc2c(c3ccccc3n2Cc2ccccc2)C1` [mebhydrolin]: the “inhibition” value is 2.44%.

In the case of `COc1cc2c(cc1OC)C1CC(=O)C(CC(C)C)CN1CC2` (configuration not stated) [tetrabenazine], the “inhibition” value is 0.64%.

For `CC#CC(=O)N1CCC[C@H]1c1nc(-c2ccc(C(=O)Nc3ccccn3)cc2)c2c(N)nccn12` [acalabrutinib], the “inhibition” value was -0.44%.

Regarding `Fc1ccccc1CNCc1ccc(-c2ccnc3[nH]ccc23)cc1`, the “inhibition” value is 2.19%.

For the compound `CCC/C=C1\OC(=O)C2=C1CCC=C2` [ligustilide], the “inhibition” value is 9.89%.

For the compound `O=C(Nc1ncc(SCCN2CCCC2)s1)[C@]1(c2ccc(S(=O)(=O)C3CC3)cc2)C[C@H]1C1CCCCC1`, the “inhibition” value was -0.96%.

These data come from the supplement of paper PMC13380429.
